Data on 35 compounds can be found in PubChem BioAssay.

The source made the active and inactive calls.

The assay can be described thus: change in splice reporter luminescence, either direction, cell-based, HEK293, spliceosome inhibition project, primary screen (AID 1101).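 Further: HEK293 cells carrying a splicing-competent luciferase reporter gene; test concentration not given here.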 The note with it: HEK293 splicing luciferase reporter, 24 h, higher = more signal, called active from +8 up or from −8 down. (Reporter assays use an easily measured gene product as a stand-in for the process of interest.)
Turning to `COc1ccc([Si](C)(C)[C@@H]2[C@@H](CC(=O)N3CCC[C@H]3CO)O[C@]3(C(=O)N(C)c4c(Br)cc(C)cc43)[C@H]2C)cc1`, the z-score was -0.778 (inactive).
Consider `CN(C)CCCCCCNC(=O)[C@H]1C[C@H]2C(=O)N[C@@H](CCCCN)C(=O)N2[C@H]1c1ccc(O)cc1`, for which the z-score is 0.509 (inactive).
The same measure for `COCC(=C=CC[C@H](O)c1ccc(OCCO)cc1)C[C@H](O)c1cc(Cl)cc(Cl)c1O`: -2.51 (inactive); for `COc1cc(C(O)C2C=CC3C(=O)N(c4ccccc4)C(=O)C3N2Nc2ccc(C#N)cc2)cc(OC)c1OC` (stereo not given): 1.22 (inactive).
As to `N#Cc1ccc(NN2C(C(O)c3ccc([N+](=O)[O-])cc3)C=CC3C(=O)N(c4ccccc4)C(=O)C32)cc1` (stereo not given), the z-score was 2.23 (inactive).
Consider `CC(=O)NCCCC[C@@H]1NC(=O)[C@@H]2C[C@H](C(=O)NCCCCCCNC(=O)CS)[C@H](c3ccc(O)cc3)N2C1=O`, for which the z-score was 0.584 (inactive).
Turning to `CCOC(=O)C[C@H]1[C@H](OC(=O)Cc2ccc3c(c2)OCO3)[C@@H](NC(=O)c2ccc(-c3ccccc3)cc2)c2cc(OCCCO)ccc2N1C(=O)c1ccccc1`, the z-score is -0.586 (inactive).
Regarding `O=C1O[C@@H](c2ccccc2)[C@@H](c2ccccc2)N2[C@@H](c3ccccc3OCCO)[C@]3(C(=O)Nc4ccc(C#CC5(O)CCCCCC5)cc43)[C@@H](C(=O)Nc3nc4ccccc4s3)[C@H]12`, the z-score was 0.554 (inactive).
The same measure for `Cc1ccccc1C(O)C1C=CC2C(=O)N(C)C(=O)C2N1N1CCCCC1` (stereo not given): 1.28 (inactive); for `COCCOC(=O)N1C(=O)[C@@]2(c3ccccc31)[C@H](C(=O)Nc1nc3ccccc3s1)[C@H]1C(=O)O[C@H](c3ccccc3)[C@H](c3ccccc3)N1[C@@H]2c1ccc(OCCO)cc1`: -0.128 (inactive); for `CC(C)C[C@@H]1NC(=O)[C@H]2C[C@@H](C(=O)NCCCCCNC(=O)CS)[C@@H](c3cccc(OCCO)c3)N2C1=O`: 0.684 (inactive).
Consider `COc1ccc(C#Cc2ccc3c(c2)[C@]2(C(=O)N3)[C@H](c3ccc(O)cc3)N3[C@H](c4ccccc4)[C@H](c4ccccc4)OC(=O)[C@H]3[C@@H]2C(=O)NC[C@H](O)c2ccccc2)cc1`, for which the z-score is -1.02 (inactive).
As for `O=C1OCC=C[C@H]2OC34C=CCN(c5ccc(Cl)cc5)C(=O)[C@H]3N(CCCCCCO)C(=O)[C@@H]4[C@@H]12` (stereo not given in full), the z-score was -0.313 (inactive).
As to `C=CCOC(=O)[C@H]1[C@@H]2C(=O)O[C@@H](c3ccccc3)[C@@H](c3ccccc3)N2[C@@H](c2ccc(OCCOC(=O)[C@@H]3C[C@@H]4C(=O)N5CCC[C@H]5C(=O)N4[C@@H]3c3ccc(O)cc3)cc2)[C@]12C(=O)Nc1ccccc12`, the z-score is 0.109 (inactive).
As to `CCCC[C@H]1OB(O)C[C@H]2C1=C(C)C[C@H]1C(=O)N(Cc3ccccc3)C(=O)[C@H]12`, the z-score was 0.0984 (inactive).
`CCCC[C@@H]1C[C@H]1[C@@H](NC(=O)c1ccc(-c2ccccc2)cc1)c1ccc(-c2ccccc2)cc1`: the z-score was -2.88 (inactive).
In the case of `COCC(=C=CC[C@@H](O)c1ccc(CO)o1)CCO`, the z-score was -2.32 (inactive).
With `Cc1ccc(S[C@]2(C(=O)NCc3ccccc3)CC(=O)N(Cc3ccccc3Cl)[C@@H]2c2ccc(CO)cc2I)cc1`, the z-score is -1.6 (inactive).
Regarding `CC=CC(O)C1C=CC2C(=O)N(c3ccccc3)C(=O)C2N1Nc1ccc(C(C)C)cc1` (stereo not given), the z-score is -0.235 (inactive).
For the compound `COCCOC(=O)N1C(=O)[C@@]2(c3ccccc31)[C@H](C(=O)NC[C@H](O)c1ccccc1)[C@H]1C(=O)O[C@H](c3ccccc3)[C@H](c3ccccc3)N1[C@@H]2c1ccc(OCCO)cc1`, the z-score was -1.81 (inactive).
The value for `[N-]=[N+]=NCc1ccccc1C[C@@]1(C(=O)NCC(O)CO)N=C(c2ccc(OCCCO)cc2)O[C@@H]1c1ccccc1CN=[N+]=[N-]` (stereo not given in full) was 0.135 (inactive); that for `COc1ccc(C#Cc2ccc3c(c2)[C@]2(C(=O)N3)[C@H](C(=O)NC[C@H](O)c3ccccc3)[C@H]3C(=O)O[C@H](c4ccccc4)[C@H](c4ccccc4)N3[C@@H]2c2ccccc2OCCO)cc1` was -0.955 (inactive); that for `COC(=O)[C@@]1(Cc2ccccc2)[C@H]2c3cc(C(=O)N(C)C)n(Cc4cc(C)n(C)n4)c3C[C@H]2CN1C(=O)c1ccccc1` was -1.26 (inactive).
As for `C#CCN(C(/C=C/c1ccccc1)CO)C(C(=O)O)c1ccccc1` (stereo not given), the z-score was -1.89 (inactive).
In the case of `COc1ccc([Si](C)(C)[C@@H]2[C@@H](CCn3cc([C@H](O)c4ccccc4)nn3)O[C@]3(C(=O)N(Cc4cccc(N5CCOC5=O)c4)c4ccccc43)[C@H]2C)cc1`, the z-score was 1.7 (inactive).
As to `Cc1ccc(S[C@]2(C(=O)O)CC(=O)N(C3Cc4ccccc4C3)[C@@H]2c2ccc(CO)cc2I)cc1`, the z-score is -0.0201 (inactive).
In the case of `CCOC(=O)C[C@H]1[C@H](OC(=O)c2ccc(-c3ccccc3)cc2)[C@@H](NC(=O)Cc2ccc(OC)cc2)c2cc(OCCCO)ccc2N1C(=O)c1ccc2ccccc2n1`, the z-score is -1.05 (inactive).
For `COc1ccc([Si](C)(C)[C@@H]2[C@@H](CC(=O)N(CCO)Cc3ccccc3)O[C@]3(C(=O)N(C)c4ccccc43)[C@H]2C)cc1`, the z-score is 0.841 (inactive).
With `O=c1cccc(C=Cc2ccccc2)o1`, the z-score was -0.121 (inactive).
The value for `O=C1OCC=C[C@H]2OC34C=CCN(c5ccc6ccccc6c5)C(=O)[C@H]3N(CCCO)C(=O)[C@@H]4[C@@H]12` (stereo not given in full) was -1.72 (inactive); that for `COCCOC(=O)N1C(=O)[C@@]2(c3cc(C#CC4=CCCCC4)ccc31)[C@H](C(=O)N1CCc3cc(OC)c(OC)cc3C1)[C@H]1C(=O)O[C@H](c3ccccc3)[C@H](c3ccccc3)N1[C@@H]2c1ccccc1OCCO` was -0.176 (inactive); that for `COCCOC(=O)N1C(=O)[C@@]2(c3cc(C#CCC(C(=O)OC)C(=O)OC)ccc31)[C@H](c1ccccc1OCCO)N1[C@H](c3ccccc3)[C@H](c3ccccc3)OC(=O)[C@H]1[C@@H]2C(N)=O` was -5.03 (inactive).
Take `CC(C)OC(=O)CC(=O)CC(O)c1ccc(C#N)cc1` (stereo not given): the z-score is -1.74 (inactive).
Take `COC(=O)[C@@]1(Cc2ccc(OC)cc2)[C@H]2c3cc(C(=O)N(C)C)n(Cc4c(OC)[nH]cc(C)c4=O)c3C[C@H]2CN1C(=O)c1ccccc1`: the z-score is -1.07 (inactive).
Regarding `O=C1C[C@@](C(=O)NC2CC2)(c2ccc([N+](=O)[O-])cc2)[C@@H](c2ccc(CO)cc2)N1CC12CC3CC(CC(C3)C1)C2`, the z-score is -1.42 (inactive).
